PubChem BioAssay (Tox21)
Records with an inconclusive call do not appear. Calls of active or inactive are those of the source. Unless noted, calls come from the whole dose curve; as a rule, active = well fitted curve in the direction sought with a large enough effect in the repeat runs; inconclusive = weak or mixed curves; inactive = no such curve, though single readings can be large; an effect the other way counts as inactive or inconclusive.

Legend:
[1] = qHTS assay to identify small molecule agonists of the peroxisome proliferator-activated receptor delta (PPARd) signaling pathway - cell viability counter screen (AID 743211); note: nearly all actives have a fitted effect of over 55% in size
Method in brief: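 Following 5 h plating at 37 C and 5% CO2, PPARd UAS-bla HEK293H cells took up test compounds for 17 h. Viability was quantified by luminescence 30 min after CellTiter-Glo addition at room temperature.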

[2] = target: Peroxisome proliferator-activated receptor delta (Homo sapiens) (UniProt Q03181); experiment: qHTS assay to identify small molecule agonists of the peroxisome proliferator-activated receptor delta (PPARd) signaling pathway (AID 743212; calls by dose curve)
Sequence of Peroxisome proliferator-activated receptor delta (Homo sapiens) (Q03181 whole entry, looked up): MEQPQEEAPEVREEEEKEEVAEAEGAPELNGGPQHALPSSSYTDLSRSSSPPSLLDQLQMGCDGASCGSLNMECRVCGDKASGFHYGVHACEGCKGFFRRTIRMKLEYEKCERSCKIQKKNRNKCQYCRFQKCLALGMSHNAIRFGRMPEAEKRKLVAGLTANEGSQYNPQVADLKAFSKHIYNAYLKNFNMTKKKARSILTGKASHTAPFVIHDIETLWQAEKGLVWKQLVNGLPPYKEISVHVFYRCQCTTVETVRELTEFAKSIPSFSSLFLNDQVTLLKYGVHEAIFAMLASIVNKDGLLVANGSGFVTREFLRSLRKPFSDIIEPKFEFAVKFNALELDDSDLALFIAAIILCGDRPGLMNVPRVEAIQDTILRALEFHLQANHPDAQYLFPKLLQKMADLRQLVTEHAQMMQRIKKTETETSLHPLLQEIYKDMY
Method in brief: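 HEK293H UAS-bla reporter cells, human PPARd system; compounds delivered in DMSO after 5 h plating, then at 37 C. Beta-lactamase FRET read, 2 h RT substrate step.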

[3] = qHTS assay to identify small molecule antagonists of the peroxisome proliferator-activated receptor delta (PPARd) signaling pathway - cell viability counter screen (AID 743213); note: nearly all actives have a fitted effect of over 50% in size
Method in brief: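 Cytotoxicity counter screen: CellTiter-Glo luminescence read 30 min after addition, in the same wells as the reporter assay. There, PPARd UAS-bla HEK293H cells (3000/well) were treated 17 h at 37 C with compound and 300 nM L165041.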

[4] = qHTS assay to identify small molecule agonists of the farnesoid-X-receptor (FXR) signaling pathway - cell viability counter screen (AID 743218); note: nearly all actives have a fitted effect of over 45% in size
Method in brief: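 Cytotoxicity counter-screen run in parallel, same wells: FXR-UAS-bla HEK 293T cells dosed 16 h at 37 C, viability read by CellTiter-Glo luminescence after 30 min at room temperature.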

[5] = qHTS assay to identify small molecule antagonists of the farnesoid-X-receptor (FXR) signaling pathway - cell viability counter screen (AID 743221; active = well fitted cell-killing curve with a large enough effect in the repeat runs, not every such curve was filed as active; note: nearly all actives have a fitted effect of over 50% in size)
Method in brief: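 Compound effects on cell number were measured as CellTiter-Glo luminescence in HEK 293T cells expressing FXR-UAS-bla, after 16 h at 37 C with 50 uM CDCA (final).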

[6] = target: Vitamin D3 receptor (Homo sapiens) (UniProt P11473); experiment: qHTS assay to identify small molecule agonists of the vitamin D receptor (VDR) signaling pathway (AID 743222; calls by dose curve)
Sequence of Vitamin D3 receptor (Homo sapiens) (P11473 whole entry, looked up): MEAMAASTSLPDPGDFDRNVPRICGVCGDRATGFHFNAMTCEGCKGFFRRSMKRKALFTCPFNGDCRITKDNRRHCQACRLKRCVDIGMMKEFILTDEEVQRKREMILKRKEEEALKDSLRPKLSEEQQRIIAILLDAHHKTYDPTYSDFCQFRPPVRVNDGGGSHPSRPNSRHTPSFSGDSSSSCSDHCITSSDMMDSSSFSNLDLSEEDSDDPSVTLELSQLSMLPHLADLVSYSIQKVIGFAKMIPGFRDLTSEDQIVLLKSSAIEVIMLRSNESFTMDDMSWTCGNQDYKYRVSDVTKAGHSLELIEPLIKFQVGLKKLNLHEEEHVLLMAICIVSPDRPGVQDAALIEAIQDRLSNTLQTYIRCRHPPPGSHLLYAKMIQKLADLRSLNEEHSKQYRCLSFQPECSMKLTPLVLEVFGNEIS
Method in brief: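 Quantitative HTS agonist-mode screen: compounds in DMSO were pin-transferred onto VDR-bla cells and incubated 16 h at 37C, 5% CO2. Reporter activity was detected with LiveBLAzer B/G FRET substrate after 2 h at room temperature.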

[7] = target: Bile acid receptor (Homo sapiens) (UniProt Q96RI1); experiment: qHTS assay to identify small molecule antagonists of the farnesoid-X-receptor (FXR) signaling pathway (AID 743217; active = well fitted inhibition curve with a large enough effect in the signal ratio in the repeat runs, not every such curve was filed as active; the % refers to the signal ratio)
Sequence of Bile acid receptor (Homo sapiens) (Q96RI1 whole entry, looked up): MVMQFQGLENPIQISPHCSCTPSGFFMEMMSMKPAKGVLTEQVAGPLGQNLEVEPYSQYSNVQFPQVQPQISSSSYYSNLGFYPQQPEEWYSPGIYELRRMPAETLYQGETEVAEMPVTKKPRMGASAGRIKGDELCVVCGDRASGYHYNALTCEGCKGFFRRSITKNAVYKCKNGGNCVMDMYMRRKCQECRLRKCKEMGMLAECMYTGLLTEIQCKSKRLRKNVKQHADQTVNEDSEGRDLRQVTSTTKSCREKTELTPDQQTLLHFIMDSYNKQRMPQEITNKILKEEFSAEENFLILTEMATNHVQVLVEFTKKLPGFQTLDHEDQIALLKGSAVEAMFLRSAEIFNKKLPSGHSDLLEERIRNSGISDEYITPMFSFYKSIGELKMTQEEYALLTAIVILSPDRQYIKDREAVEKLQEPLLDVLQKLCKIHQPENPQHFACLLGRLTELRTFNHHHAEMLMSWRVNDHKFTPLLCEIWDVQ
Method in brief: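 Antagonist mode against 50 uM (final) chenodeoxycholic acid stimulation in FXR-bla HEK 293T cells, 16 h at 37 °C. Inhibition detected as reduced beta-lactamase activity via LiveBLAzer B/G FRET fluorescence after 2 h at room temperature.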

[8] = target: Vitamin D3 receptor (Homo sapiens) (UniProt P11473); experiment: qHTS assay to identify small molecule antagonists of the vitamin D receptor (VDR) signaling pathway (AID 743223; active = well fitted inhibition curve with a large enough effect in the signal ratio in the repeat runs, not every such curve was filed as active; the % refers to the signal ratio)
Method in brief: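 Beta-lactamase activity in VDR-bla cells is measured by FRET substrate fluorescence (2 h, room temperature) after cells spend 16 h at 37C with test compound and 3 nM final 1alpha,25-dihydroxyvitamin D3.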

[9] = target: Bile acid receptor (Homo sapiens) (UniProt Q96RI1); experiment: qHTS assay to identify small molecule agonists of the farnesoid-X-receptor (FXR) signaling pathway (AID 743220; active = well fitted activation curve with a large enough effect in the signal ratio in the repeat runs, not every such curve was filed as active; the % refers to the signal ratio)
Method in brief: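 Beta-lactamase reporter under UAS control in GeneBLAzer FXR HEK 293T cells (5000/well) measured with LiveBLAzer FRET substrate after 2 h at room temperature. Compound exposure lasted 16 h at 37C.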

[10] = target: Peroxisome proliferator-activated receptor delta (Homo sapiens) (UniProt Q03181); experiment: qHTS assay to identify small molecule antagonists of the peroxisome proliferator-activated receptor delta (PPARd) signaling pathway (AID 743215; active = well fitted inhibition curve with a large enough effect in the signal ratio in the repeat runs, not every such curve was filed as active; the % refers to the signal ratio;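 note: cells stimulated with agonist L165041 at 300 nM final during compound exposure; series mostly up to about 62 µM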)
Method in brief: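 Inhibition of L165041-driven (300 nM final) PPARd signaling is scored in HEK293H UAS-bla cells. Exposure lasts 17 h at 37 C; beta-lactamase activity is then read by FRET substrate fluorescence after 2 h at room temperature.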
% is set by controls: 0 for no effect and ±100 for the full control effect.

COc1ccc(OC)c(Cl)c1
inactive: outcome [1] | outcome [2] | outcome [3] | Potency [4] | outcome [5]

CN1CCN(CC(=O)N2c3ccccc3C(=O)Nc3cccnc32)CC1
inactive: activity change, negative = cytotoxicity [1] -5.11% [at 5.95 µM] | activation [2] -1.15% [at 5.95 µM] | viability change, negative = cytotoxic [3] 18.4% [at 6.26 µM] | viability change, negative = cytotoxic [4] 9.72% [at 5.95 µM] | activity change, negative = cytotoxicity [5] -5.73% [at 5.95 µM] | activation [6] 2.22% [at 6.01 µM]

CC(C)C[C@H](NC(=O)CNC(=O)[C@H](Cc1ccc(O)cc1)NC(=O)[C@H](CO)NC(=O)[C@H](Cc1c[nH]c2ccccc12)NC(=O)[C@H](Cc1cnc[nH]1)NC(=O)[C@@H]1CCC(=O)N1)C(=O)N[C@@H](CCCN=C(N)N)C(=O)N1CCC[C@H]1C(=O)NCC(N)=O (stereo in doubt)
inactive: outcome [1] | outcome [2] | outcome [3] | Potency [7] | outcome [5] | outcome [6] | outcome [8]

CCC(C)(CCC(C)C)C(=O)O (stereo not given)
inactive: outcome [1] | outcome [2] | outcome [3] | Potency [4] | outcome [5] | outcome [6]

COC(=O)[C@@H]1[C@H]2C[C@H]3c4[nH]c5ccccc5c4CCN3C[C@@H]2CC[C@@H]1O
inactive: outcome [1] | outcome [2] | outcome [3] | Potency [4] | outcome [5] | outcome [6]

CCCCN
inactive: outcome [1] | outcome [2] | outcome [3] | outcome [5]

Oc1ccccc1-c1nnco1
inactive: outcome [1] | outcome [2] | outcome [3] | Potency [4] | outcome [5] | outcome [6]

C[Si](C)=O
inactive: activity change, negative = cytotoxicity [1] 1.6% [at 5.95 µM] | activation [2] 0.307% [at 5.95 µM] | viability change, negative = cytotoxic [3] -0.681% [at 6.26 µM] | activity change, negative = inhibition [7] 6.53% [at 5.95 µM] | activation [9] 2.56% [at 5.95 µM] | activity change, negative = cytotoxicity [5] -2.54% [at 5.95 µM]

O=S(O)(O)=S
inactive: activity change, negative = cytotoxicity [1] 0.0962% [at 5.95 µM] | activation [2] 0.0872% [at 5.95 µM] | viability change, negative = cytotoxic [3] -0.861% [at 6.26 µM] | activity change, negative = cytotoxicity [5] 6.74% [at 5.95 µM]

CCn1ccc(NS(=O)(=O)c2ccc(N)cc2)nc1=O
inactive: outcome [1] | outcome [2] | outcome [3] | Potency [4] | outcome [5]

OCCC(F)(F)C(F)(F)C(F)(F)C(F)(F)C(F)(F)C(F)(F)C(F)(F)C(F)(F)F
inactive: outcome [1] | outcome [2] | outcome [3] | Potency [4] | outcome [5] | outcome [6] | outcome [8]

CCOc1cc(NC(C)=O)ccc1C(=O)OC
inactive: outcome [1] | outcome [2] | outcome [3] | Potency [7] | Potency [9] | outcome [5]

CCO[Si](CCCS)(OCC)OCC
inactive: outcome [1] | outcome [2] | outcome [3] | Potency [4] | outcome [5]

COc1ccc2nc(SCc3ncc(C)c(OC)c3C)[nH]c2c1
inactive: outcome [1] | outcome [2] | outcome [3] | Potency [4] | outcome [5] | outcome [6]

CCNC(=O)C1CC(C)CCC1C(C)C (stereo not given)
inactive: outcome [1] | outcome [2] | outcome [3] | Potency [4] | outcome [5] | outcome [6]

CC(C)CCCCOC(=O)c1ccccc1C(=O)OCCCCC(C)C
inactive: outcome [1] | outcome [2] | outcome [3] | Potency [4] | outcome [5]

O=C(O)C(=O)Cc1ccccc1
inactive: outcome [1] | outcome [2] | outcome [3] | Potency [4] | outcome [5] | outcome [6]

CC(=O)CCCCn1c(=O)c2c(ncn2C)n(C)c1=O
inactive: outcome [1] | outcome [2] | outcome [3] | Potency [4] | outcome [5]

CCOCCOCCOCC
inactive: outcome [1] | outcome [2] | outcome [3] | Potency [4] | outcome [5] | outcome [6] | outcome [8]

CCCCCCCCOS(=O)(=O)O
inactive: outcome [1] | outcome [2] | outcome [3] | Potency [7] | Potency [9] | outcome [5]

Cc1ccsc1/C=C/C1=NCCCN1C
inactive: outcome [1] | outcome [2] | outcome [3] | Potency [7] | Potency [9] | outcome [5] | outcome [6] | outcome [8]

CC(C)C(=O)OCc1cccc(OC(=O)[C@@H]2N3C(=O)[C@@H](NC(=O)Cc4ccccc4)[C@H]3SC2(C)C)c1
inactive: outcome [1] | outcome [2] | outcome [3] | Potency [4] | outcome [5] | outcome [6] | outcome [8]

CC(C)(C)OC(=O)c1ccc(O)cc1
inactive: outcome [1] | outcome [2] | outcome [3] | Potency [7] | Potency [9] | outcome [5] | outcome [6]

OCCN(CCO)c1cccc(Cl)c1
inactive: outcome [1] | outcome [2] | outcome [3] | outcome [5]

CC(=O)Nc1ccc(S(=O)(=O)Nc2ccc([N+](=O)[O-])cc2)cc1
inactive: outcome [1] | outcome [2] | outcome [3] | Potency [4] | outcome [5] | outcome [6] | outcome [8]

CCCCCCCCSCC
inactive: outcome [1] | outcome [2] | outcome [3] | Potency [4] | outcome [5] | outcome [6]

CCCCC(CC)COCCO (stereo not given)
inactive: outcome [1] | outcome [2] | outcome [3] | outcome [5]

CCCCCOC(=O)CCC
inactive: outcome [1] | outcome [2] | outcome [3] | Potency [4] | outcome [5]

Oc1cn2c(n1)Nc1ccc(Cl)c(Cl)c1C2
inactive: outcome [1] | outcome [2] | outcome [3] | Potency [4] | outcome [5] | outcome [6]

Nc1ccc2cc(S(=O)(=O)O)cc(O)c2c1
inactive: outcome [1] | outcome [3] | Potency [7] | Potency [4] | Potency [9] | outcome [5] | outcome [8]

C[C@@H]1O[C@@H](O[C@@H]2[C@@H](O)[C@H](OCCc3ccc(O)c(O)c3)O[C@H](CO[C@@H]3O[C@H](CO)[C@@H](O)[C@H](O)[C@H]3O)[C@H]2OC(=O)/C=C/c2ccc(O)c(O)c2)[C@H](O)[C@H](O)[C@H]1O
inactive: outcome [1] | outcome [2] | Potency [4] | outcome [5] | outcome [6] | outcome [8]

CC1=C(C(=O)O)N2C(=O)[C@@H](NC(=O)[C@H](N)c3ccc(O)cc3)[C@H]2SC1
inactive: outcome [1] | outcome [3] | Potency [7] | Potency [4] | Potency [9] | outcome [5] | outcome [6] | outcome [8]

C[Si](C)(C)C
inactive: outcome [1] | outcome [2] | outcome [5] | outcome [6] | outcome [8]

CC(CC=O)CCCC(C)(C)O (stereo not given)
inactive: outcome [1] | outcome [2] | outcome [10] | Potency [4] | outcome [5]

O=C(NCC(O)CO)c1c(I)c(C(=O)NCC(O)CO)c(I)c(N(CCO)C(=O)CO)c1I (stereo not given)
inactive: outcome [1] | outcome [3] | Potency [7] | Potency [9] | outcome [5] | outcome [6]

O=C(NCCc1c[nH]c2ccccc12)c1cccnc1
inactive: outcome [1] | outcome [3] | Potency [7] | Potency [4] | Potency [9] | outcome [5] | outcome [6] | outcome [8]

FC(F)(F)c1ccccc1-n1ccnc1
inactive: outcome [1] | outcome [3] | outcome [10] | outcome [5] | outcome [6] | outcome [8]

BrCc1cccc(Oc2ccccc2)c1
inactive: outcome [1] | outcome [3] | outcome [10] | Potency [4] | outcome [5] | outcome [6] | outcome [8]

O=C1CCCC(=O)O1
inactive: outcome [1] | outcome [2] | Potency [4] | outcome [5] | outcome [6] | outcome [8]

CC(N)C(=O)OC(C)(C)Cc1ccc(Cl)cc1 (stereo not given)
inactive: outcome [1] | outcome [2] | outcome [10] | outcome [5] | outcome [6] | outcome [8]

O=C1O[C@@H]2[C@@H](O)[C@H](O)O[C@@H]2[C@H]1O
inactive: outcome [1] | outcome [3] | Potency [7] | Potency [4] | Potency [9] | outcome [5] | outcome [6] | outcome [8]

Nc1cccc(O)c1
inactive: outcome [1] | outcome [3] | outcome [10] | Potency [4] | Potency [9] | outcome [5] | outcome [8]

CCN(CC)CC(=O)Nc1c(C)cccc1C
inactive: outcome [1] | outcome [3] | Potency [7] | Potency [4] | Potency [9] | outcome [5]

Cc1ccc(C=O)cc1C
inactive: outcome [1] | outcome [3] | Potency [7] | Potency [4] | Potency [9] | outcome [5] | outcome [8]

O=C(CCNNC(=O)c1ccncc1)NCc1ccccc1
inactive: outcome [1] | outcome [3] | Potency [7] | Potency [4] | Potency [9] | outcome [5]

CC(C)CC(C)CC(C)CC(C)COC(=O)c1ccccc1C(=O)OCC(C)CC(C)CC(C)CC(C)C (stereo not given)
inactive: outcome [1] | outcome [3] | Potency [7] | Potency [4] | Potency [9] | outcome [5] | outcome [6]

CC(=O)OC(C)OC(=O)C(C)c1ccc(-c2ccccc2)c(F)c1 (stereo not given)
inactive: outcome [1] | outcome [3] | outcome [10] | Potency [7] | Potency [9] | outcome [5] | outcome [6]

CC(C)=O
inactive: outcome [1] | outcome [2] | outcome [3] | outcome [5] | outcome [8]

CCOC(=O)c1ccc(OC(=O)CCCCCN=C(N)N)cc1
inactive: outcome [1] | outcome [2] | outcome [3] | outcome [5]
